Experimental findings from PubChem BioAssay (Tox21) are described below.

Calls of active or inactive are those of the source. Calls come from the whole dose curve; as a rule, active = well fitted curve in the direction sought with a large enough effect in the repeat runs; inconclusive = weak or mixed curves; inactive = flat fitted curve, though single readings scatter.
% is set by controls: 0 for no effect and ±100 for the full control effect.

A short description of the assay: qHTS assay to test for compound auto fluorescence at 535 nm (green) in HepG2 cell free culture (AID 720686). As to conditions: Cell-free medium, green autofluorescence 485/535 nm; series mostly up to 91.3 µM; fluorescence, % of fluorescein control: at the top concentration. The text has this: U.S. Tox21 Program National Center for Advancing Translational Sciences [NCATS] NIH Chemical Genomics Center [NCGC] U.S. Environmental Protection Agency [EPA] National Institutes of Environmental Health Sciences [NIEHS] National Toxicology Program [NTP] U.S. Food and Drug Administration [FDA] Tox21 Assay Overview: Compound auto fluorescence often interferes with screening of the compound library against various biological targets and signaling pathways. Some of these compounds may have fluorophoric properties. Such properties may interfere with the assay outputs resulting in false positives and/or negatives. To decrease such complications and ensure the compound activities are relevant in terms of biological response, the Tox21 10K compound library was screened for auto fluorescence. From the fluorophores used as reporter signals in our screening assays, the auto fluorescence equivalencies of compounds against three fluorophores have been evaluated: Triamterene, Fluorescein and Rose Bengal sodium for blue, green and red fluorescence, respectively. The fluorescence intensities were measured using Excitation/Emission wavelengths at 405/460nm, 485/535nm and 540/590nm for blue, green and red labels, respectively. This assay includes the green fluorescence data.
Tox21 Assay Protocol Summary: 5 uL of culture medium (MEM containing 10% FBS) per well was dispensed into black wall/clear bottom 1536-well plates using a Multidrop Combi Dispenser (ThermoFisher Scientific, Waltham, MA). After 23 nL compound or DMSO vehicle was transferred into assay plate by a pintool work station (Kalypsys, San Diego, CA), fluorescence intensities in the assay plates were measured by an Envision (PerkinElmer, Shelton, CT) plate reader using three labels for measuring blue, green and red fluorescence at […] 460, 535 and 590nm respectively.
Background: Quantitative high-throughput screening tests each substance at several concentrations.
For `Cn1c(NCCN(CCO)CCCc2ccc([N+](=O)[O-])cc2)cc(=O)n(C)c1=O`, the “fluorescence, % of fluorescein control” value was 0.0712% [at 46 µM] (inactive).

With `CN1CCN(C2=Nc3cc(Cl)ccc3Nc3ccccc32)CC1`, the “fluorescence, % of fluorescein control” value is -0.0413% [at 46 µM] (inactive).

With `CCCCCOC(=O)COc1cc(N2C(=O)C3=C(CCCC3)C2=O)c(F)cc1Cl`, the “fluorescence, % of fluorescein control” value is 0.164% (inactive).

`O=S(=O)(O)c1ccc(O)c2ncccc12`: the “fluorescence, % of fluorescein control” value is 0.0067% (inactive).

Take `CC(C)CCCCCCOC(=O)c1ccc(C(=O)OCCCCCCC(C)C)c(C(=O)OCCCCCCC(C)C)c1`: the “fluorescence, % of fluorescein control” value is -0.0183% (inactive).

`CC[C@]12CCCN3CCc4c(n(c5ccccc45)C(=O)C1)[C@@H]32`: the fluorescence, % of fluorescein control was -0.019% [at 18.6 µM] (inactive).

As for `Cc1occc1S`, the “fluorescence, % of fluorescein control” value is 0.0388% (inactive).

In the case of `C=CC(=O)OCCOC(=O)CCC(=O)O`, the “fluorescence, % of fluorescein control” value was 0.0324% (inactive).

Consider `Nc1nc(CC(=O)O)cs1`, for which the “fluorescence, % of fluorescein control” value was -0.0323% (inactive).

Regarding `CN(C(=O)CCCOc1ccc2[nH]c(=O)ccc2c1)C1CCCCC1`, the “fluorescence, % of fluorescein control” value was -0.0317% [at 46 µM] (inactive).

Consider `CC(C)(C)c1cc(CO)cc(C(C)(C)C)c1O`, for which the “fluorescence, % of fluorescein control” value was -0.0437% [at 95.7 µM] (inactive).

Consider `Cc1ncsc1CCO`, for which the “fluorescence, % of fluorescein control” value is -0.112% (inactive).

For the compound `CC(C(=O)O)c1ccc(C(=O)c2ccccc2)s1` (stereo not given), the fluorescence, % of fluorescein control was 0.146% [at 18.6 µM] (inactive).

Take `CC(C)NCC(O)c1cc(O)cc(O)c1` (stereo not given): the “fluorescence, % of fluorescein control” value was -0.0315% [at 46 µM] (inactive).

On to `CN1CCC(=C2c3ccccc3CCc3sccc32)CC1`, for which the “fluorescence, % of fluorescein control” value is 0.0895% [at 46 µM] (inactive).

With `NC(N)=NN=C(/C=C/c1ccc([N+](=O)[O-])o1)/C=C/c1ccc([N+](=O)[O-])o1`, the “fluorescence, % of fluorescein control” value was -0.142% [at 46 µM] (inactive).

With `CCOc1cc(OCC)c(C(=O)CCC(=O)O)cc1OCC`, the “fluorescence, % of fluorescein control” value was 0.0323% [at 46 µM] (inactive).

Regarding `CN(C)CCCOc1nn(Cc2ccccc2)c2ccccc12`, the fluorescence, % of fluorescein control is 0.0194% [at 18.6 µM] (inactive).

Consider `CC1CCc2cc(F)cc3c(=O)c(C(=O)O)cn1c23` (stereo not given), for which the “fluorescence, % of fluorescein control” value is -0.0517% [at 46 µM] (inactive).

Regarding `Cn1c(N)nc2nc[nH]c2c1=O`, the “fluorescence, % of fluorescein control” value is 0.0361% (inactive).

Regarding `CCCCCOC(=O)c1ccc(O)cc1`, the “fluorescence, % of fluorescein control” value was 0.006% [at 95.7 µM] (inactive).

For the compound `Nc1nc(N)c(-c2ccccc2)s1`, the “fluorescence, % of fluorescein control” value was -0.0206% [at 46 µM] (inactive).

Consider `FC(F)(F)C(F)(F)C(F)(F)C(F)(F)C(F)(F)C(F)(F)CCI`, for which the “fluorescence, % of fluorescein control” value was -0.0142% [at 46 µM] (inactive).

On to `CCCCC(CC)COCCCN` (stereo not given), for which the “fluorescence, % of fluorescein control” value was 0.0475% (inactive).

For `CCN(CCO)CCCC(C)Nc1ccnc2cc(Cl)ccc12` (stereo not given), the “fluorescence, % of fluorescein control” value is -0.064% [at 46 µM] (inactive).

Consider `Oc1ccc2c(c1)OCO2`, for which the “fluorescence, % of fluorescein control” value is 0.0157% (inactive).

For the compound `C#CCOC(=O)[C@@H](C)Oc1ccc(Oc2ncc(Cl)cc2F)cc1`, the “fluorescence, % of fluorescein control” value was 0.0567% (inactive).

On to `CCOC(=O)C1=C(C)NC(C)=C(C(=O)OC)C1c1cccc([N+](=O)[O-])c1` (stereo not given), for which the “fluorescence, % of fluorescein control” value is -0.0082% [at 46 µM] (inactive).

For the compound `NCCCOCCOCCOCCCN`, the “fluorescence, % of fluorescein control” value was 0.0645% (inactive).

On to `C=CC[N+]1([C@H]2C[C@H]3[C@@H]4CC[C@H]5C[C@H](OC(C)=O)[C@@H](N6CCCCC6)C[C@]5(C)[C@H]4CC[C@]3(C)[C@H]2OC(=O)CC)CCCCC1`, for which the “fluorescence, % of fluorescein control” value is 0.0954% [at 46 µM] (inactive).

Regarding `Cc1ccccn1`, the call was inactive.

Turning to `O=c1c2ccccc2nnn1CCl`, the “fluorescence, % of fluorescein control” value was 0.0298% (inactive).

As to `O=C(c1ccc(O)cc1)c1ccc(O)cc1`, the “fluorescence, % of fluorescein control” value is -0.0506% (inactive).

On to `CC(=O)N(O)CCCCCNC(=O)CCC(=O)N(O)CCCCCNC(=O)CCC(=O)N(O)CCCCCN`, for which the fluorescence, % of fluorescein control is 0.169% [at 18.6 µM] (inactive).

As to `O=CNc1ccccc1`, the “fluorescence, % of fluorescein control” value was -0.011% (inactive).

As to `CCOc1ccc2[nH]cc(C(=O)NCc3ccccc3)c(=O)c2n1`, the “fluorescence, % of fluorescein control” value was 0.02% (inactive).

`O=C(O)Cc1cc(I)c(Oc2ccc(O)c(I)c2)c(I)c1`: the call was inactive.

`CN1CCC(OC(c2ccccc2)c2ccccc2)CC1`: the fluorescence, % of fluorescein control is -0.14% [at 18.6 µM] (inactive).

Regarding `O=C(c1ccccc1)c1ccc2n1CCC2C(=O)O` (stereo not given), the call was inactive.

With `COc1ccc(C(C)=O)cc1`, the “fluorescence, % of fluorescein control” value was -0.0133% [at 95.7 µM] (inactive).
